Test results from PubChem BioAssay (NCATS).
Records with an inconclusive call do not appear. Entries that show only a call come without a potency. The source made the active and inactive calls. The call rests on the fitted dose curve; in most records, active means well fitted curve in the direction sought with a large enough effect; inconclusive means small, poorly fitted or top-dose-only effect, or another doubt; inactive means no such curve, though single readings can be large; an effect the other way counts as inactive or inconclusive.

Assays:
[1] = qHTS of pediatric cancer cell lines to identify multiple opportunities for drug repurposing: Confirmatory screen for TC32 cells (AID 1347118);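 further: potency means the concentration at half of the fitted maximal effect; cells exposed to compound for 48 h before the read; nearly all actives have a fitted effect of over 65% in size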
In short: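 Measured quantity: luminescence from CellTiter-Glo, reflecting metabolically active TC32 cells following 48 h of compound. Curves came straight from multi-point titrations, with 8 or 11 points in primary and 11 in confirmatory screening.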

[2] = qHTS of pediatric cancer cell lines to identify multiple opportunities for drug repurposing: Confirmatory screen for MG 63 (6-TG R) cells (AID 1347119); further: nearly all actives have a fitted effect of over 55% in size; further: potency means the concentration at half of the fitted maximal effect
In short: (§1)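 Cells (500-1,000/well) in growth media were settled 5 h at 37 degrees C, then given compounds for 48 h. Viability was read as CellTiter-Glo luminescence. Primary runs used MIPE at 11 points (0.78 nM-46 µM) and NPC at 8 points (0.59 nM-46 µM); follow-ups used 11 points.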

[3] = qHTS of pediatric cancer cell lines to identify multiple opportunities for drug repurposing: Confirmatory screen for control Hh wild type fibroblast cells (AID 1347121); further: nearly all actives have a fitted effect of over 70% in size; further: potency means the concentration at half of the fitted maximal effect
In short: as §1

[4] = qHTS of pediatric cancer cell lines to identify multiple opportunities for drug repurposing: Confirmatory screen for U-2 OS cells (AID 1347122); further: nearly all actives have a fitted effect of over 65% in size; further: potency means the concentration at half of the fitted maximal effect
In short: as §1

[5] = qHTS of pediatric cancer cell lines to identify multiple opportunities for drug repurposing: Confirmatory screen for Rh41 cells (AID 1347123);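 further: 48 h compound exposure; nearly all actives have a fitted effect of over 60% in size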; further: potency means the concentration at half of the fitted maximal effect
In short: as §1

[6] = qHTS of pediatric cancer cell lines to identify multiple opportunities for drug repurposing: Confirmatory screen for RD cells (AID 1347124);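 further: cells exposed to compound for 48 h before viability readout; nearly all actives have a fitted effect of over 65% in size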; further: potency means the concentration at half of the fitted maximal effect
In short: as §1

[7] = qHTS of pediatric cancer cell lines to identify multiple opportunities for drug repurposing: Confirmatory screen for Rh18 cells (AID 1347125); further: nearly all actives have a fitted effect of over 55% in size; further: potency means the concentration at half of the fitted maximal effect
In short: as §1

[8] = qHTS of pediatric cancer cell lines to identify multiple opportunities for drug repurposing: Confirmatory screen for Rh30 cells (AID 1347126); further: nearly all actives have a fitted effect of over 55% in size; further: potency means the concentration at half of the fitted maximal effect
In short: as §1

[9] = qHTS of pediatric cancer cell lines to identify multiple opportunities for drug repurposing: Confirmatory screen for OHS-50 cells (AID 1347128);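 further: compound exposure lasted 48 h at 37 degrees C; nearly all actives have a fitted effect of over 55% in size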; further: potency means the concentration at half of the fitted maximal effect
In short: as §1

[10] = qHTS of pediatric cancer cell lines to identify multiple opportunities for drug repurposing: Confirmatory screen for SK-N-SH cells (AID 1347129);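 further: cells exposed to compound for 48 h before viability read; nearly all actives have a fitted effect of over 60% in size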; further: potency means the concentration at half of the fitted maximal effect
In short: as §1

[11] = molecular target: N-terminal Xaa-Pro-Lys N-methyltransferase 1 (Homo sapiens) (UniProt Q9BV86); test: qHTS Assay for Inhibitors of N-terminal methyltransferase 1 (NTMT1): LOPAC validation of the NTMT1 SAHH-coupled ThioGlo3 Assay (AID 1347143); further: potency means the concentration at half of the fitted maximal effect; nearly all actives have a fitted effect of over 70% in size
N-terminal Xaa-Pro-Lys N-methyltransferase 1 (Homo sapiens), sequence (Q9BV86 whole entry, looked up): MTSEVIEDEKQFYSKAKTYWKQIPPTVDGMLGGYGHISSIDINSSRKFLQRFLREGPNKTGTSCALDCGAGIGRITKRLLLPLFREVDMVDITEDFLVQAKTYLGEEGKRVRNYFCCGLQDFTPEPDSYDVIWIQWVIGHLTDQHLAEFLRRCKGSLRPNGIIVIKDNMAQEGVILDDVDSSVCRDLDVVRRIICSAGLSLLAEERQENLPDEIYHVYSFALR
In short: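 Fluorescence read-out (excitation 340nm, emission 450nm) of SAH-derived thiol, measured via SAHH coupling and ThioGlo3, taken immediately and after a 30 min room-temperature reaction, then normalized to the background read. Enzyme: NTMT1 at 125nM; cofactor SAM 100uM in the added reagent.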

[12] = system: Zika virus NS2B-NS3 protease (linked construct); test: Confirmatory screen NINDS AMC qHTS for Zika virus inhibitors (AID 1347152);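 further: AMC fluorescence gain from cleaved Bz-Nle-KRR-AMC substrate over 15 min; top concentration of the series differs between compounds; nearly all actives have a fitted effect of over 70% in size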
In short: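 Purified NS2B-NS3 protease with NS2B hydrophilic domain linked to NS3 protease domain by flexible linker, 1 nM final in 10 mM Tris-HCl pH 8.0, 0.01% Tween 20. Compounds preincubated 15 min, room temperature; Bz-Nle-KRR-AMC 10 microM (Km 18.3 µM); 15-min fluorescence change, 4-parameter Hill fit.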

[13] = system: Zika virus NS2B-NS3 protease (unlinked complex); test: Confirmatory screen GU AMC qHTS for Zika virus inhibitors (AID 1347153); further: nearly all actives have a fitted effect of over 70% in size
In short: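 Unlinked enzyme 25 nM, Tris pH 8.0/0.01% Tween 20; cpd 15 min RT, dark; + AMC substrate 10 µM (Km 18.3 µM); 340/450 nm read at t0 and 15 min; % inhibition → 4-param fit.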

[14] = system: Zika virus NS2B-NS3 protease; test: Primary screen GU AMC qHTS for Zika virus inhibitors (AID 1347154); further: nearly all actives have a fitted effect of over 70% in size
In short: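 Unlinked Zika NS2B hydrophilic domain/NS3 protease domain noncovalent complex (25 nM final) in 10 mM Tris-HCl pH 8.0, 0.01% Tween 20, with AMC peptide substrate. Fluorescence (ex 340, em 450 nm) change over 15 min, room temperature; percent inhibition fitted to 4-parameter Hill equation.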

[15] = qHTS of pediatric cancer cell lines to identify multiple opportunities for drug repurposing: Confirmatory screen for Saos-2 cells (AID 1347127); further: nearly all actives have a fitted effect of over 60% in size; further: potency means the concentration at half of the fitted maximal effect
In short: as §1

Furin (Homo sapiens) = Furin (Homo sapiens) (UniProt P09958); test: Furin counterscreen qHTS for Zika virus inhibitors (AID 1347149)
Furin (Homo sapiens), sequence (P09958 whole entry, looked up): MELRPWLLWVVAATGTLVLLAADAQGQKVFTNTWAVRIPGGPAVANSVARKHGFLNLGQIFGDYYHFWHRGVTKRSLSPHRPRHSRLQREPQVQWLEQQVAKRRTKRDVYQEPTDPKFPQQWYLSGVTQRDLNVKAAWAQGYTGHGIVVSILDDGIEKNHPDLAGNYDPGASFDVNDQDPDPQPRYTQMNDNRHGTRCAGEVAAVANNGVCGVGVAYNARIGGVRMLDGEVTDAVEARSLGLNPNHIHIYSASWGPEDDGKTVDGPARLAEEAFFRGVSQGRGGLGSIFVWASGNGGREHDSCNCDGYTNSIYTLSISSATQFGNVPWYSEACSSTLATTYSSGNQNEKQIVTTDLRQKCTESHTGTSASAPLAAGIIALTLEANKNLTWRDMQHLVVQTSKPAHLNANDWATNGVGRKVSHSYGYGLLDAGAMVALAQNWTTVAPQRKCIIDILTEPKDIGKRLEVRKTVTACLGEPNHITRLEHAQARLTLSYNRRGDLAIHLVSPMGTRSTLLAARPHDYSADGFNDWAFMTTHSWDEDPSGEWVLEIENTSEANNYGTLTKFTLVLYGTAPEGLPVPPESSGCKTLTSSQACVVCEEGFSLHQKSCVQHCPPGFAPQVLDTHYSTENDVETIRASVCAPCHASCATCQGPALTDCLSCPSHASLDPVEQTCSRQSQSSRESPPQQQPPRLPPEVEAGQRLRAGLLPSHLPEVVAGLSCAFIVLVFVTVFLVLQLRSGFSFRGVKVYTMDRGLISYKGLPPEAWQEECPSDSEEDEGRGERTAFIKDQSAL
In short: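 Fluorogenic cleavage of BOC-RVRR-AMC (2 microM final, Km ~15 µM) was monitored (ex 340, em 450 nm) at 37C after 15 min RT preincubation of 5 nM furin with compounds in HEPES pH 7.0 buffer with CaCl2 and Triton X-100. Percent inhibition was fitted to a 4-parameter Hill curve.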

[16] = system: Zika virus NS2B-NS3 protease (unlinked); test: Optimization of GU AMC qHTS for Zika virus inhibitors: Unlinked NS2B-NS3 protease assay (AID 1347151); further: series mostly up to about 52 µM; nearly all actives have a fitted effect of over 80% in size
In short: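 Noncovalent complex of NS2B hydrophilic domain and NS3 protease domain, 25 nM final, in 10 mM Tris-HCl pH 8.0, 0.01% Tween 20. AMC fluorescence change over 15 min at room temperature was fitted to a 4-parameter Hill equation.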

[17] = system: Zika virus NS2B-NS3 protease (unlinked complex); test: Primary screen GU Rhodamine qHTS for Zika virus inhibitors: Unlinked NS2B-NS3 protease assay (AID 1347159); further: nearly all actives have a fitted effect of over 60% in size
In short: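 Compounds, tested up to 114 microM, were incubated for 15 minutes with 25 nM unlinked NS2B-NS3 protease at pH 8.0. Cleavage of 1.5 microM Rhodamine110 substrate was then followed by fluorescence for 15 minutes.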

SMILES	Potency [1]	Potency [2]	Potency [3]	Potency [4]	Potency [5]	Potency [6]	Potency [7]	Potency [8]	Potency [9]	Potency [10]	Potency [11]	Potency [12]	Potency [13]	Potency [14]	Potency [15]	Potency (Furin (Homo sapiens))	Potency [16]	Potency [17]
Oc1ccc(-c2nc(-c3ccc(F)cc3)c(-c3ccncc3)[nH]2)cc1	0.737 µM (active)	14.7 µM (active)	inactive	inactive	1.47 µM (active)	inactive	23.3 µM (active)	14.7 µM (active)	3.69 µM (active)	5.26 µM (active)	79.4 µM (active)	inactive	inactive	inactive				
CC(C)C[C@H](NC(=O)[C@H](Cc1ccccc1)NC(=O)c1cnccn1)B(O)O	0.0414 µM (active)	0.0208 µM (active)	0.827 µM (active)	0.0585 µM (active)	0.0165 µM (active)	0.0414 µM (active)	0.0465 µM (active)	0.233 µM (active)	0.0737 µM (active)	0.0332 µM (active)				inactive	0.208 µM (active)	inactive	inactive	inactive
O=C(NCC1CCCCN1)c1cc(OCC(F)(F)F)ccc1OCC(F)(F)F (stereo unspecified)	5.22 µM (active)	inactive	inactive	inactive	inactive	inactive	inactive			inactive				inactive	inactive			
Nc1ccn([C@@H]2O[C@H](CO)[C@@H](O)C2O)c(=O)n1 (stereo partly specified)		inactive	inactive	inactive	inactive	inactive		inactive	inactive	inactive				inactive	inactive			
Cc1cc(C2CCCCC2)n(O)c(=O)c1	4.65 µM (active)	20.8 µM (active)						8.27 µM (active)		2.35 µM (active)				inactive				
Clc1ccc(C(Cn2ccnc2)OCc2ccsc2Cl)c(Cl)c1 (stereo unspecified)	11.7 µM (active)		inactive				14.7 µM (active)	inactive	11.7 µM (active)					inactive	10.4 µM (active)			
